This is an account of results in PubChem BioAssay.

The experiment in a line: small-molecule microarray binders of probe aLefty2, primary screen, biochemical, biotinylated probe, 635/667 nm fluorescence (AID 1094).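 Note: score merges spot fluorescence near 667 nm with spot signal-to-noise ratio.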 To be noted: higher = more signal.
Molecule `O=C1CCCC(C2=CCCCC2=O)C1` (stereo unspecified) came in with a composite z-score of 0.02. Regarding `Cn1c(=O)n2n(c1=O)[C@H]1[C@H](O)[C@@H]3O[C@@H]3C(=NOCc3ccccc3)[C@H]1CC2`, the composite z-score was -0.185.

For `CO[C@H](C1CCCCC1)[C@H](C)C=CCC(=O)OCCCc1ccccc1`, the composite z-score is -0.192. For `COC(=O)[C@H](C)NC(=O)CCC1CC(OC(=O)NCc2ccc3c(c2)OCO3)CC2(CCCC(COC(=O)NCC(c3ccccc3)c3ccccc3)O2)O1` (stereo partly specified), the composite z-score is -0.118. In turn, `O=c1n(-c2ccccc2)c(=O)n2n1CC[C@@H]1C(=NOCc3ccccc3)[C@H]3O[C@H]3[C@@H](O)[C@@H]12` showed a composite z-score of -0.274.

The molecule `COC(=O)[C@H]1[C@@H](O)[C@@]2(O)c3ccccc3O[C@@]2(c2ccccc2)[C@@H]1c1ccccc1` came in with a composite z-score of -0.0324. In turn, `COC(=O)CC=C[C@@H](C)[C@@H](C=NOC(C)CN1CCCc2nc(C)c(C)cc21)OC` (stereo partly specified) came in with a composite z-score of -0.165. As to `COC(=O)[C@H](C)NC(=O)CCC1CC(OC(=O)NCCc2ccc(F)cc2)CC2(CCCC(COC(=O)NCc3cccc(C(F)(F)F)c3)O2)O1` (stereo partly specified), the composite z-score was -0.0668.

In the case of `Cc1ccc(S(=O)(=O)N[C@H]2COC(=O)CC=C[C@H](C)[C@@H](NS(=O)(=O)c3ccc(C)cc3)COC(=O)CC=C[C@@H]2C)cc1`, the composite z-score is -0.126. Consider `CON=C1[C@H]2CCn3c(=O)n(-c4ccccc4)c(=O)n3[C@H]2[C@H](O)[C@@H]2O[C@H]12`, for which the composite z-score is -0.205.

In turn, `C#CCCCON=C1C[C@@H](O)[C@@H](O)[C@@H]2[C@@H]3C(=O)N(C(C)(C)C)C(=O)[C@@H]3CC[C@@H]12` displayed a composite z-score of 0.502.

Consider `CO[C@H]1COC(=O)CC=C[C@@H](C)[C@H](NS(=O)(=O)c2ccc(C)cc2)COC(=O)CCC[C@@H]1C`, for which the composite z-score is -0.122. Under `COc1ccc(COC(=O)NN=C2C[C@@H](O)[C@@H](O)[C@@H]3[C@@H]4C(=O)N(c5ccc(F)cc5F)C(=O)[C@@H]4CC[C@H]23)cc1` stands 0.469. The molecule `COc1ccc(O[C@H]2C=C[C@@H](c3ccccc3)O[C@@H]2COC(=O)CCC(C)=NOC[C@@H](O)[C@H]2O[C@@H]3OC(C)(C)O[C@@H]3[C@H]2O)cc1` gave a composite z-score of -0.103. Turning to `CO[C@H]1COC(=O)CC=C[C@H](C)[C@@H](OC)COC(=O)[C@H](C)COC(=O)CC=C[C@@H]1C`, the composite z-score was -0.268. Under `CCOC(=O)C1=NO[C@]2(C=C(Br)C3(OCCCO3)[C@H]3O[C@H]32)C1` stands -0.244; under `Cc1cc2c(nc1C)CCCCN2CC(C)ON=C1[C@H]2CCn3c(=O)n(-c4ccccc4)c(=O)n3[C@H]2[C@H](O)[C@@H]2O[C@H]12` (stereo partly specified), 0.106; under `COc1ccc(O[C@H]2C=C[C@@H](c3ccccc3)O[C@@H]2COC(=O)CCC(C)=NO[C@@H]2O[C@H](COC(C)=O)[C@@H](OC(C)=O)[C@H](OC(C)=O)[C@H]2OC(C)=O)cc1`, -0.253.

Turning to `Cc1cc2c(c(=O)o1)[C@@H](O)[C@H]1O[C@H]1C2=O`, the composite z-score is -0.358. On to `CCOC(=O)CCN1C(=O)[C@H]2[C@H]3[C@H](O)[C@H](O)CC(=NNC(=O)OCc4ccccc4)[C@@H]3CC[C@H]2C1=O`, for which the composite z-score is -0.23. Molecule `O=C1[C@H]2[C@H]3[C@H](O)[C@H](O)CC(=NOC[C@@H](O)COCc4ccco4)[C@@H]3CC[C@H]2C(=O)N1C[C@@H]1CCCO1` registered a composite z-score of -0.0732. For `CC(C)CON=C1C[C@@H](O)[C@@H](O)[C@@H]2[C@@H]3C(=O)N(C[C@@H]4CCCO4)C(=O)[C@@H]3CC[C@@H]12`, the composite z-score is -0.209. `CON=Cc1ccc(C(=O)N2[C@H](c3ccc(C)cc3)[C@@H](C)CC[C@H]2C(=O)OC)cc1` showed a composite z-score of -0.293.

`C[C@@H](c1ccccc1)N1C(=O)[C@H]2[C@H]3[C@H](O)[C@H](O)CC(=O)[C@H]3CC[C@H]2C1=O` gave a composite z-score of -0.0483. Under `CC(C)CON=C1C[C@@H](O)[C@@H](O)[C@@H]2[C@@H]3C(=O)N(Cc4ccc5c(c4)OCO5)C(=O)[C@@H]3CC[C@H]12` stands -0.2; under `CCN1C(=O)[C@H]2[C@H]3[C@H](O)[C@H](O)CC(=NOCC(C)C)[C@@H]3CC[C@H]2C1=O`, -0.0898. In turn, `CC(C)=NO[C@H](C)c1cn([C@H](CO)Cc2ccccc2)nn1` gave a composite z-score of -0.166. Under `CCCNC(=O)OC[C@H]1O[C@H](c2ccccc2)C=C[C@@H]1Oc1ccc(OC)cc1` stands -0.0916. In turn, `C[C@@H]1CC[C@H]2C(=O)O[C@@H](Cc3ccccc3)CN2[C@H]1c1ccc(Br)cc1` had a composite z-score of -0.0258. Molecule `COc1ccc(O[C@H]2C=C[C@@H](c3ccccc3)O[C@@H]2CON=C(C)CCC(=O)OC[C@H]2O[C@H](c3ccccc3)C=C[C@@H]2Oc2ccc(OC)cc2)cc1` displayed a composite z-score of -0.294. Turning to `O=C1[C@H]2[C@H]3[C@H](O)[C@H](O)CC(=NOCc4ccccc4)[C@@H]3CC[C@H]2C(=O)N1Cc1ccc2c(c1)OCO2`, the composite z-score is -0.17.

With `COC(=O)CC=C[C@@H](C)[C@@H](C=NO[C@@H]1O[C@H](COC(C)=O)[C@@H](OC(C)=O)[C@H](OC(C)=O)[C@H]1OC(C)=O)OC`, the composite z-score was -0.0397.

`COc1cccc([C@H]2Oc3ccc(OC)cc3C(=NOC[C@@H](O)[C@H]3O[C@@H]4OC(C)(C)O[C@@H]4[C@H]3O)[C@@H]2O)c1`: the composite z-score was -0.0616. Under `O=C1C[C@@H](O)[C@@H](O)[C@@H]2[C@@H]3C(=O)N(Cc4ccccc4)C(=O)[C@@H]3CC[C@@H]12` stands -0.14.

As for `CO[C@H]1COC(=O)CC=C[C@@H](C)[C@H](OC)COC(=O)CCC[C@@H]1C`, the composite z-score is -0.17. With `CCN1C(=O)[C@H]2[C@H]3[C@H](O)[C@H](O)CC(=NNC(=O)OCc4ccc(OC)cc4)[C@@H]3CC[C@H]2C1=O`, the composite z-score came out at 0.241.
